Source: PubChem
Compounds with a hit are over-represented: about 3.5% of the library has one in this group of screens.
FBW7 act – human FBW7 E3 ligase activation, primary screen | actives 0.13% (n = 650,000) | normalized activity (activation), % at 26.1 µM | AlphaScreen FBW7–phospho-cyclin E peptide binding, activator screen | Q969H0 | AID 1259310; in the data active = normalized activity above about 1.9%;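 also: purified mutant Fbw7 with reduced substrate affinity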
Target sequence (Q969H0 whole entry, looked up): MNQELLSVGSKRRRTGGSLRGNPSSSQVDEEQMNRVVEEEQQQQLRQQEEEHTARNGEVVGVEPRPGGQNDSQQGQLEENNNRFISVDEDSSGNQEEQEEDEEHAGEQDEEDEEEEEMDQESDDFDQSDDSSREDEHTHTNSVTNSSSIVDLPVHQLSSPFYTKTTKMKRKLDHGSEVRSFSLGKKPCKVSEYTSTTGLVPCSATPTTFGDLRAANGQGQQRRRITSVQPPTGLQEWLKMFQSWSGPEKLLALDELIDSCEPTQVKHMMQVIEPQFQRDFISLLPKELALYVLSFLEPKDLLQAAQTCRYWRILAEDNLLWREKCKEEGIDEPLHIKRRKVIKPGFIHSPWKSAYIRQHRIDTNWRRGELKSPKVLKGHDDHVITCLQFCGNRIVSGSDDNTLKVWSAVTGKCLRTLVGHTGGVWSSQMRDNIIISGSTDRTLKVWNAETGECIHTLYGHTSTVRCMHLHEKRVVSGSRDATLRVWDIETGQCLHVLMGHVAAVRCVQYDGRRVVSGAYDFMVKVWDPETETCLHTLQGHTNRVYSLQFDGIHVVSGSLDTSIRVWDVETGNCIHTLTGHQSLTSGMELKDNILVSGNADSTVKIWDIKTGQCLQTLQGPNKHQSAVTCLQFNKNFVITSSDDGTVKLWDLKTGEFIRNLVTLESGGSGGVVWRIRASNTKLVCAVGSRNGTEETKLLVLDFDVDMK
MITF primary – blocks human microphthalmia-associated transcription factor; inhibition, % at 2.6 µM; AID 1259374; AlphaScreen MITF homodimerization, bead proximity signal; actives 0.91% (n = 650,000); O75030; in the data active = inhibition above about 50%
TEAD-YAP inh – TEAD-YAP interaction inhibition | HEK-TIYL cells, TEAD-Gal4/YAP UAS-luciferase luminescence | inhibition, % at 9.12 µM | actives 1.4% (n = 640,000); in the data active = inhibition above about 32%
GPR151 ag – activators of human GPR151. activation, % at 11.2 µM. AID 1508602. PathHunter beta-arrestin GPR151 cells, luminescence. Q8TDV0. actives 1% (n = 650,000); in the data active = activation above about 4.9%
Hits are given with their value.

What do the screens show for `O=[N+]([O-])c1cccc(/C=N/n2c(C(F)(F)F)n[nH]c2=S)c1`?
FBW7 act: inactive; MITF primary: inactive; TEAD-YAP inh: inactive; GPR151 ag: inactive

Results for Cc1ccc(S(=O)(=O)N/N=C/c2sc3ccccc3c2O)cc1 ?
FBW7 act: inactive; MITF primary: inactive; TEAD-YAP inh: 51.0; GPR151 ag: inactive

How did COC(=O)Cn1cc(/C=C(/C#N)C(=O)Nc2ccccc2)c2ccccc21 do in these assays?
FBW7 act: inactive; MITF primary: inactive; TEAD-YAP inh: inactive; GPR151 ag: inactive

Results for c1ccc(-c2cc(NCc3ccco3)nc(-c3ccccn3)n2)nc1 ?
FBW7 act: inactive; MITF primary: 111.0; TEAD-YAP inh: 59.1; GPR151 ag: inactive

Results for COc1ccc(C(=O)N2CCN(Cc3ccc(SC)cc3)CC2)cc1 ?
FBW7 act: inactive; MITF primary: inactive; TEAD-YAP inh: 43; GPR151 ag: inactive

How did CC1CCCCC1NS(=O)(=O)c1ccc2c(c1)n(C)c(=O)c(=O)n2C (stereo not drawn) do in these assays?
FBW7 act: inactive; MITF primary: inactive; TEAD-YAP inh: inactive; GPR151 ag: inactive

Results for CC1C(=O)NN=C1C(=O)N/N=C/c1cccs1 (stereo not drawn) ?
FBW7 act: inactive; MITF primary: inactive; TEAD-YAP inh: 32; GPR151 ag: inactive

How did COc1ccc(-c2cc3nc(C)cc(N)n3n2)cc1 do in these assays?
FBW7 act: inactive; MITF primary: inactive; TEAD-YAP inh: 74.0; GPR151 ag: inactive

How did COc1ccccc1CN[C@H]1C[C@H]2C(=O)N[C@H](C)C(=O)N2C1 do in these assays?
FBW7 act: inactive; MITF primary: inactive; TEAD-YAP inh: inactive; GPR151 ag: inactive

What do the screens show for `COC(=O)C1(C)NC(c2ccc(O)c(OC)c2)C2C(=O)N(C)C(=O)C21` (stereo not drawn)?
FBW7 act: inactive; MITF primary: inactive; TEAD-YAP inh: inactive; GPR151 ag: inactive

How did CCOC(=O)C1CCCc2c1[nH]c1ccc(Cl)cc21 (stereo not drawn) do in these assays?
FBW7 act: inactive; MITF primary: inactive; TEAD-YAP inh: 39; GPR151 ag: inactive

Results for Cc1cc(-c2nc3cccnc3s2)ccc1NC(=O)c1ccc2ccccc2n1 ?
FBW7 act: inactive; MITF primary: inactive; TEAD-YAP inh: inactive; GPR151 ag: inactive

How did N#CC1=C(N)Oc2c(sc3ccccc23)C1c1cccc([N+](=O)[O-])c1 (stereo not drawn) do in these assays?
FBW7 act: inactive; MITF primary: inactive; TEAD-YAP inh: 53.1; GPR151 ag: inactive

What do the screens show for `CCn1nc(-c2ccc(C(F)(F)F)cc2)nc2c(=O)n(C)c(=O)nc1-2`?
FBW7 act: inactive; MITF primary: inactive; TEAD-YAP inh: inactive; GPR151 ag: inactive

What do the screens show for `COC(=O)C1C(=O)NC(SCC(=O)Nc2ccc(F)cc2)=C(C#N)C1c1ccccc1OC` (stereo not drawn)?
FBW7 act: inactive; MITF primary: inactive; TEAD-YAP inh: inactive; GPR151 ag: inactive

Results for CCN(CC)CCOCCOc1cccc2ccccc12 ?
FBW7 act: inactive; MITF primary: inactive; TEAD-YAP inh: inactive; GPR151 ag: inactive

What do the screens show for `COc1cc(Br)cc(/C=N/NC(=O)c2ccc(F)cc2)c1O`?
FBW7 act: inactive; MITF primary: inactive; TEAD-YAP inh: inactive; GPR151 ag: inactive

How did CN(CCc1ccccn1)Cc1cccc(Br)c1 do in these assays?
FBW7 act: inactive; MITF primary: inactive; TEAD-YAP inh: inactive; GPR151 ag: inactive

How did COc1cc(NC(=O)c2ccc3nc(-c4ccc(C(N)=O)cc4)sc3c2)cc(OC)c1OC do in these assays?
FBW7 act: inactive; MITF primary: inactive; TEAD-YAP inh: 46; GPR151 ag: inactive

What do the screens show for `CN(/N=C1/C(=O)N(C)c2ccccc21)C(N)=O`?
FBW7 act: inactive; MITF primary: inactive; TEAD-YAP inh: inactive; GPR151 ag: inactive

Results for CC(C)(C)C1CCc2c(sc(NC(=O)c3ccccc3F)c2C(=O)O)C1 (stereo not drawn) ?
FBW7 act: inactive; MITF primary: inactive; TEAD-YAP inh: 43; GPR151 ag: inactive

Results for O=C(N/N=C/c1c[nH]c2ccccc12)/C(=C/c1ccccc1O)NC(=O)c1ccccc1 ?
FBW7 act: inactive; MITF primary: inactive; TEAD-YAP inh: 86; GPR151 ag: inactive

Results for CCOc1ccc(CN2CCOc3ccc(CN4CCN(C(C)=O)CC4)cc3C2)cc1 ?
FBW7 act: inactive; MITF primary: inactive; TEAD-YAP inh: 37; GPR151 ag: inactive

Results for COc1ccc(C2(CNS(=O)(=O)c3ccc(OC)c(Cl)c3)CCOCC2)cc1 ?
FBW7 act: inactive; MITF primary: inactive; TEAD-YAP inh: inactive; GPR151 ag: inactive

Results for CC(=O)C1=C(c2ccc(C3CCCCC3)cc2)N(C(C)=O)n2cnnc2S1 ?
FBW7 act: inactive; MITF primary: inactive; TEAD-YAP inh: 74; GPR151 ag: inactive

Results for Brc1ccc2ncnc(NCc3ccccc3)c2c1 ?
FBW7 act: inactive; MITF primary: inactive; TEAD-YAP inh: 60; GPR151 ag: inactive

How did O=C(c1cnc(N2CCN(c3ncccn3)CC2)c2ccccc12)N1CCN(Cc2ccc3c(c2)OCO3)CC1 do in these assays?
FBW7 act: inactive; MITF primary: inactive; TEAD-YAP inh: 60.8; GPR151 ag: inactive

Results for CCC(Nc1ccc(Br)cc1)C(=O)N/N=C/c1cc([N+](=O)[O-])ccc1O (stereo not drawn) ?
FBW7 act: inactive; MITF primary: inactive; TEAD-YAP inh: 43; GPR151 ag: inactive

How did CC1=NOC(=O)/C1=C/c1ccccc1O do in these assays?
FBW7 act: inactive; MITF primary: 55; TEAD-YAP inh: inactive; GPR151 ag: inactive

Results for Cc1cc(NC(=O)Cc2ccccc2)ccc1-c1cc2ccccc2oc1=O ?
FBW7 act: inactive; MITF primary: inactive; TEAD-YAP inh: 54; GPR151 ag: inactive

How did COc1ccc(NC(=S)c2ccccn2)cc1 do in these assays?
FBW7 act: inactive; MITF primary: inactive; TEAD-YAP inh: 60.5; GPR151 ag: inactive

How did Cc1ccccc1OC(C)C(=O)O/N=C(\N)c1cccc([N+](=O)[O-])c1 (stereo not drawn) do in these assays?
FBW7 act: inactive; MITF primary: inactive; TEAD-YAP inh: inactive; GPR151 ag: inactive

What do the screens show for `CCOC(=O)c1c(Cl)ccc2cnc(Nc3ccc(-n4cnc(N5CCOCC5)n4)cc3)nc12`?
FBW7 act: inactive; MITF primary: inactive; TEAD-YAP inh: 59; GPR151 ag: inactive

Results for Cc1cccc(NC(=O)C(C)N2Cc3ccccc3C2=O)n1 (stereo not drawn) ?
FBW7 act: inactive; MITF primary: inactive; TEAD-YAP inh: inactive; GPR151 ag: inactive

How did Cc1nc2ccccc2c2nc3ccccc3n12 do in these assays?
FBW7 act: inactive; MITF primary: inactive; TEAD-YAP inh: inactive; GPR151 ag: inactive

Results for COc1cc(Nc2cc(Nc3ccccn3)nc(N)n2)cc(OC)c1OC ?
FBW7 act: inactive; MITF primary: inactive; TEAD-YAP inh: 44; GPR151 ag: inactive

Results for Cc1nnsc1C(=O)N/N=C/c1ccccc1 ?
FBW7 act: inactive; MITF primary: inactive; TEAD-YAP inh: inactive; GPR151 ag: inactive

How did Cn1ccnc1C(NC(=O)Cc1ccc(O)cc1)c1ccccc1 (stereo not drawn) do in these assays?
FBW7 act: inactive; MITF primary: inactive; TEAD-YAP inh: inactive; GPR151 ag: inactive

What do the screens show for `CC1(C)OC(C)(C)c2c1sc(N)c2C#N`?
FBW7 act: inactive; MITF primary: inactive; TEAD-YAP inh: inactive; GPR151 ag: inactive
